Test results as given in PubChem BioAssay (NCATS).
Results filed as inconclusive are left out. Where a call stands in place of a potency, no number is given. Values without a mark were called inactive. Active and inactive are the calls of the source. Calls follow the shape of the dose curve; as a rule, active = well fitted inhibition curve with a large enough effect; inconclusive = small, poorly fitted or top-dose-only effect; inactive = no such curve, though single readings can be large or run the other way.

biological target: Retinaldehyde dehydrogenase 3 (Homo sapiens) (UniProt P47895); assay: qHTS for Inhibitors of the Aldehyde Dehydrogenase Family (ALDH1A3) Primary screen (AID 2061315); details: ALDH inhibition qHTS; series mostly up to 56 µM

Row | Compound | Potency | activity change, negative = inhibition
1 | CC1(C)Oc2ncnc(N)c2N=C1c1ccc(C2CCC(CC(=O)O)CC2)cc1 (stereo unspecified) | inactive | –
2 | COC(=O)C[C@H]1C(C)(C)[C@H](OC(C)=O)C2CC3=C4CC(=O)O[C@@H](c5ccoc5)[C@]4(C)CCC3[C@@]1(C)C2=O (stereo partly specified) | inactive | –
3 | CN(C)C(=O)CNC(=O)Cc1ccccc1 | inactive | –
4 | CN1CCc2cc3c(cc2C(=O)Cc2cc4c(cc2C1)OCO4)OCO3 | inactive | –
5 | CC(C)(O)C(=O)N1CCN(c2ccc(C(F)(F)F)c(C3=C(c4c[nH]c5ccccc45)C(=O)NC3=O)c2)CC1 | inactive | –
6 | CC1(C)[C@@H](O)CC[C@]2(C)[C@H]3CC=C4[C@@H]5C[C@](C)(C(=O)O)CC[C@]5(C)CC[C@@]4(C)[C@]3(C)CC[C@@H]12 | inactive | –
7 | CC(=O)OC[C@]12[C@H](OC(C)=O)[C@H](OC(=O)c3ccccc3)[C@@H]3[C@@H](OC(C)=O)[C@]1(OC3(C)C)[C@H](C)C[C@H](OC(C)=O)[C@@H]2OC(=O)c1ccccc1 | inactive | –
8 | C=CC(C)(O)CC/C=C(\C)C(=O)OC1CC2(C(=O)O)CCC3(C)C(=CCC4C5(C)CCC(OC6OC(COC7OCC(O)C(O)C7O)C(O)C(OC7OCC(O)C(O)C7O)C6OC6OC(CO)C(O)C(O)C6OC6OCC(O)C(O)C6O)C(C)(C)C5CCC43C)C2CC1(C)C (stereo unspecified) | – | -4.78% [at 11.2 µM]
9 | O=C(/C=C/c1ccc(O)cc1)OC[C@H]1O[C@@H](O/C(=C\c2ccccc2)C(=O)O)[C@H](O)[C@@H](O)[C@@H]1O | inactive | –
10 | COc1cc(-c2cc(-c3cccc(O)c3)cnc2N)cc(OC)c1OC | inactive | –
11 | COc1ccc(CCO[C@@H]2O[C@H](CO[C@@H]3OC[C@H](O)[C@H](O)[C@H]3O)[C@@H](O)[C@H](O)[C@H]2O)cc1 | inactive | –
12 | C=C1CC2[C@]3(C)C(=C(O)C(=O)[C@@]2(C)[C@]2(C(=O)OC)C(=O)C(C)OC(=O)[C@@]12C)C(C)(C)C(=O)CC3O (stereo partly specified) | inactive | –
13 | C=C1/C(=C/C=C2\CCC[C@]3(C)[C@@H]([C@H](C)CC[C@@H](O)C(C)(C)O)CC[C@@H]23)C[C@@H](O)C[C@@H]1O | inactive | –
14 | COc1cc2c(c(OC)c1O)C(c1ccc(O)cc1)C1C(=O)OC3C(COC(=O)C1=C2)OC(CO)(OC1OC(COC(=O)/C=C/c2ccc(OC4OC(C)C(O)C(O)C4O)cc2)C(O)C(O)C1O)C3O (stereo unspecified) | inactive | –
15 | COc1cc(/C=C/C(=O)O[C@@H]2C[C@](O)(C(=O)O)C[C@@H](O)[C@H]2O)ccc1O | inactive | –
16 | CCCO[C@@H]1O[C@H](CO)[C@@H](O)[C@H](O)[C@H]1O[C@@H]1OC[C@@H](O)[C@H](O)[C@H]1O | inactive | –
17 | CC1=CC(=O)CC(C)(CO)C1(O)/C=C/C(C)O[C@@H]1O[C@H](CO)[C@@H](O)[C@H](O)[C@H]1O (stereo partly specified) | inactive | –
18 | C=CC(C)(O)CCC1C(C)(O)CCC2C(C)(C)CCCC21C (stereo unspecified) | inactive | –
19 | Cc1ccc(Cc2c(C)nc3nc(SCC(=O)NCCN4CCNCC4)nn3c2C)cc1 | inactive | –
20 | COc1cc2c(c(OC)c1CC=C(C)C)C[C@H](c1ccc(O)cc1O)CO2 | inactive | –
21 | CC1(C)CC[C@]2(C(=O)O[C@@H]3O[C@H](CO)[C@@H](O)[C@H](O)[C@H]3O)CC[C@]3(C)C(=CCC4[C@@]5(C)C[C@@H](O)[C@H](O)[C@](C)(C(=O)O)C5CC[C@]43C)C2C1O (stereo partly specified) | inactive | –
